Measurements taken from the supplement of paper PMC10338343.
± gives the standard deviation.

Test system: MILI (PIWIL2) piRISC loaded with L1MC piRNA (26 nt)
Experiment: pre-steady-state target cleavage rate (min^-1); guide: L1MC piRNA 5'p-UAACUAAAUACUAUGCAAGCUGUAGG; MIWI and MILI are mouse PIWI proteins and EfPiwi is from a freshwater sponge; tags in brackets are library labels; higher = faster piRNA-guided slicing of the target
Outline: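 Cleave-'n-Seq measured uncleaved targets by sequencing after a transcribed, DNA-blocked target RNA library […] was mixed with 1 nM active affinity-purified piRISC holding one synthetic guide, with or without 500 nM GTSF1 partner protein, at 33 °C in HEPES–potassium acetate buffer for 0–8 or 0–960 min. Counts were normalised to depth and to weakly complementary targets, three trials were pooled, and k3 was capped at 0.0001 min^-1. A burst-and-steady-state fit gave the pre-steady-state cleavage rate.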

[1] = auxiliary factor: 500 nM mouse GTSF1
[2] = auxiliary factor: none (no GTSF1)
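Further: 1 nM active piRISC with 0.1 nM target library at 33 °C single turnover.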

Row | Sequence | pre-steady-state target cleavage rate [1] | pre-steady-state target cleavage rate [2]
1 | UCCUGGUUGAGCUUGCAUAGUAUUUAGAAA | 0.0925 ± 0.026 | –
2 | UCCUGGAUGUCGAACGAUAGUAAUAAGUUA | < 0.0001 | –
3 | UCCUGGAUGUGCUUGCUUAGUAUUUAGAUA | 0.141 ± 0.032 | –
4 | UCCUGGAUGUCGAUGCAUAGUAUUUCAGUUA | 0.108 ± 0.025 | –
5 | UCCUGGAUGUCGUUGCAUAGUUUAUAGUUA | – | 0.0036 ± 0.0028
6 | UCCUGGAUGUCGAUCCAUAGAAUUUAGUUA | – | < 0.0001
7 | UCCUGGAUGUCGAACCAUAGUAUUUAGUUUA | 0.00592 ± 0.0031 | –
8 | UCCUGCUACAGCUUGCAUAGUUUUUACUUA | 0.0291 ± 0.0063 | –
9 | UCCUGGAUCAGCUACGAUAGUAUUUUCAAA | – | < 0.0001
10 | UCCUGGAUGUCCUUGCAUAGUAUUUACUAA | 0.0464 ± 0.011 | –
11 | UCCUGCUACACCUUGCAUAGAAUUUAGUUA | 0.0952 ± 0.037 | –
12 | UCCUGGAUGUCGAUGCAUAGUAUUGAGUUA | 0.0608 ± 0.013 | –
13 | UCCUGGAUGUGCUUGCUUAGAAUUUAGUUA | 0.00417 ± 0.0032 | –
14 | UCCUGGAUGUCGAACCUUAGUAUUUAGAUA | – | < 0.0001
15 | UCCUGGAUGUCGAACCAUAGUAAUUUGUUA | – | < 0.0001
16 | UCCUGGAUCUCGUUGCAUAGUAUUUACAAA | 0.0638 ± 0.014 | –
17 | UCCUGGAUGAGCUUGCAAAGUAUUUAGAUA | 0.117 ± 0.022 | –
18 | UCCUCCUACAGCUUGCAUUGUAUUUUCAAA | 0.0415 ± 0.012 | –
19 | UCCUGGUACACGAUGCAUAGUAUUUACAAA | 0.00826 ± 0.0057 | –
20 | UCCUGGAUGUCGAAGCAUAGUAUUUACGUUA | 0.0359 ± 0.0066 | –
21 | UCCUGGAUGUGCUUGCUUAGUAUUUAGAAA | 0.0749 ± 0.017 | –
22 | UCCUGGUUGAGCUUGCAUAGUAUUUACAAA | 0.0198 ± 0.0068 | –
23 | UCCUGGAACAGCUUGCAAAGUAUUUUGUUA | 0.0942 ± 0.021 | –
24 | UCCUGGAUGUCGAUGCAUAGUAUUUAAUUA | 0.0256 ± 0.0092 | –
25 | UCCUGGAUCAGCUUGCAUUCUAUUUACAAA | – | < 0.0001
26 | UCCUGGAUGUCCUUGCUAUGUAUUUAGUAA | 0.00762 ± 0.0042 | –
27 | UCCUGGAUGUCGAACGUAUCUAUUUCAGUUA | < 0.0001 | –
28 | UCCUGCUACAGCUUGCAUACAUUUUAGUUA | 0.0121 ± 0.0061 | –

Row | Sequence | pre-steady-state target cleavage rate [1] | pre-steady-state target cleavage rate [2]
29 | UCCUGGAUGAGCUUGCAUUCUAUUUAGUUA | 0.0348 ± 0.0092 | –
30 | UCCUGGAUGUCGAACGUAUGUAUUUCGUUA | – | < 0.0001
31 | UCCUGGAACAGCAUGCAUAGAAUUUAGUUA | 0.0767 ± 0.018 | –
32 | UCCUGGAUGUCGAAGCAUAGUAAUUAGUUA | 0.00988 ± 0.0037 | –
33 | UCCUGGAUGUCGAUACAUAGUAUUUAGUUA | 0.0231 ± 0.0046 | –
34 | UCCUGGAUCAGCUUGCAUAGAUUUUAGAAA | 0.00651 ± 0.0043 | –
35 | UCCUGGAUGUCGAACGUUACUUUUUAGUUA | – | < 0.0001
36 | UCCUGGAUGUCGAACGUAUCUAAUUUAGUUA | – | < 0.0001
37 | UCCUGGAUGUCCUUGCAUAGUUUUUAGUAA | 0.013 ± 0.0043 | –
38 | UCCUGGUACAGCUUGCAUUAGUAUUUAGUUA | 0.017 ± 0.0074 | –
39 | UCCUGCUUGUGCUUGCAUAGUAUUUUCAAA | 0.00521 ± 0.0042 | –
40 | UCCUGGAACAGCUUGCAUUGUAUUAAGUUA | 0.163 ± 0.026 | –
41 | UCCUGGAACACCUUGCAUAGUAUUUAGAAA | 0.146 ± 0.031 | –
42 | UCCUGGAUGUCGAACCAUAGUAUUGAGUUA | – | < 0.0001
43 | UCCUGGAUGUCCAACCAUAGUAUUUAGUAA | – | < 0.0001
44 | UCCUGGAACAGCAAGCAUAGUAUUUAGUAA | 0.271 ± 0.025 | –
45 | UCCUGGAUGUCGAACGUAUGUUUUAGUUA | – | < 0.0001
46 | UCCUGCUACAGCUAGCAUAGUAUUUAGAAA | 0.227 ± 0.051 | –
47 | UCCUGCUACAGGUUGCAUAGUAUUUACUUA | 0.0231 ± 0.011 | –
48 | UCCUGGAUCAGCUUGCAAUGUAUUUUCAAA | 0.00576 ± 0.0035 | –
49 | UCCUGGAUGUCGAACCAUAGAAAUUAGUUA | < 0.0001 | –
50 | UCCUGGAACUCCUUGCAUAGUAUUUACAAA | 0.241 ± 0.061 | –
51 | UCCUGGAUCUGCUUGCAUAGAAUUUAGUUA | 0.0261 ± 0.0069 | –
52 | UCCUGGAUGUCGAAGCAUAGUAUUUCAGUUA | 0.0176 ± 0.0068 | –
53 | UCCUGGAUGUCGAAGCUUAGUAUUUAGUUA | 0.00685 ± 0.0029 | –
54 | UCCUGCUACAGCUUGCAUAGUAAAAACAAA | 0.0234 ± 0.01 | –
55 | UCCUCCUACAGCUUGCAUUGAAUUUAGUUA | 0.0267 ± 0.008 | 0.00236 ± 0.0021
